Most compounds without a hit are left out; they make up all but 1.5% or so of the library.
IDE act: human IDE activators in live cells, primary screen, fluorescence polarization, HEK cells, FAbeta-B substrate; AID 493087, 2011; FAbeta-B cleavage; 0% vehicle, 100% cell-free pure enzyme wells; Insulin-degrading enzyme (Homo sapiens), P14735; 340,000 tested, 0.073% active; activation, % at 5.96 µM;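 active = activation above the mean of all tested compounds plus 3 SD, set per screening campaign, cut at about 17% in these data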
Bcl-xL primary: inhibitors of human Bcl-xL, primary screen, biochemical, fluorescence polarization, HTS | GST-Bcl-xL / FITC-Bim BH3 peptide fluorescence polarization | Bcl-2-like protein 1 (Homo sapiens), Q07817 | inhibition, % at 10.9 µM | 320,000 tested, 0.7% active;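 active = inhibition above the mean of all tested compounds plus 3 SD, cutoff set per campaign, cut at about 30% in these data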;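 also: 0% = DMSO wells and 100% = unlabeled Bim-BH3 peptide competitor; inhibitors lower millipolarization by displacing the labeled peptide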
Target sequence (Q07817 whole entry, looked up): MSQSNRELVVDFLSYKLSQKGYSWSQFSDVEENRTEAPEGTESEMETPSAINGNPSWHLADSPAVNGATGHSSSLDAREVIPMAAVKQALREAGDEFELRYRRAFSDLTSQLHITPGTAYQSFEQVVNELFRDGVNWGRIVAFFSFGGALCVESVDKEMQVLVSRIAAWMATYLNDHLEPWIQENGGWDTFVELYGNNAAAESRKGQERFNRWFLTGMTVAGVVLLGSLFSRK
GLD-1 RNA inh: GLD-1/TGE RNA complex disruptors, primary screen, biochemical, fluorescence polarization. Female germline-specific tumor suppressor gld-1 (Caenorhabditis elegans), Q17339. inhibition, % at 5.96 µM. purified GLD-1 + fluorescein TGE RNA. 320,000 tested, 0.44% active;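 active = percent inhibition above a per-plate cutoff, the plate mean of test compounds plus 3 SD, cut at about 30% in these data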;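 also: 0% = DMSO wells with GLD-1 and probe and 100% = wells lacking GLD-1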
IDE inh: human IDE inhibitors in live cells, primary screen, fluorescence polarization, HEK cells, FAbetaB substrate | FAbetaB cleavage | inhibition, % at 5.59 µM | 320,000 tested, 0.41% active;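 active = percent inhibition above the average of all tested compounds plus 3 SD, set per screening campaign, cut at about 16% in these data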;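 also: IDE supplied by intact live HEK cells; FP after avidin binding of uncleaved biotin substrate so inhibition keeps polarization high; 0% = DMSO wells and 100% = 60 µM reference IDE inhibitor Ii1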
MEX-5 binding: MEX-5 zinc finger RNA-binding disruptors – biochemical, C. elegans, fluorescence polarization, MLPCN library, primary screen | 300,000 tested, 0.38% active | AID 1832, 2009 | MEX-5/FITC-TCR2 RNA binding; active compounds read low | Zinc finger protein mex-5 (Caenorhabditis elegans), Q9XUB2 | activity score (negative = inhibition of binding), % at 10 µM;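 active = inhibition past about -25% in most replicates, and total fluorescence under double the plate's negative control median, limit read from the data; inconclusive = replicates evenly split on the limit, or fluorescence at least double controls; inactive = too little inhibition in most replicates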;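 also: 0% = DMSO and -100% = 5 µM competing unlabeled TCR2 RNA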
MCL1-BIM inh: inhibitors of MCL1 binding to BIM-BH3, primary screen, biochemical, fluorescence polarization; AID 2057, 2009; inhibition, % at 10.9 µM; GST-MCL1 / FITC-Bim-BH3 fluorescence polarization; 320,000 tested, 0.68% active;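 active = inhibition above the mean inhibition of all tested compounds plus 3 SD, set per campaign, cut at about 40% in these data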;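 also: 0% = DMSO wells and 100% = unlabeled Bim-BH3 peptide control; higher means more loss of mP so more displacement of Bim peptide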
Target sequence (Q07820 whole entry, looked up): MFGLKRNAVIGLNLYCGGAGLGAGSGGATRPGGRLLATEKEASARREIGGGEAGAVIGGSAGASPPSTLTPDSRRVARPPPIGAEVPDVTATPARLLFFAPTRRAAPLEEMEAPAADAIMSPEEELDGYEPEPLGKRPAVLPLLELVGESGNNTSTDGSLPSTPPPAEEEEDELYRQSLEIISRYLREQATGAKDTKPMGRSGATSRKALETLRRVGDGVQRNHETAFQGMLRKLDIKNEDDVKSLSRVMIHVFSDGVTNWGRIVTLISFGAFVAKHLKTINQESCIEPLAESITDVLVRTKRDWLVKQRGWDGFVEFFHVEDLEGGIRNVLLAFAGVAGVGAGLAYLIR
IDE inh confirm: human IDE inhibitors in live cells, confirmation, fluorescence polarization, HEK cells, FAbetaB substrate; shares compounds with IDE inh; FAbetaB cleavage; inhibition, % at 5.59 µM; 1,200 tested, 51% active; AID 435028, 2010;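 active = mean inhibition across triplicate wells above the cutoff set by the earlier primary insulin-degrading enzyme screen, cut at about 16% in these data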;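 also: 0% = DMSO wells and 100% = 60 µM reference IDE inhibitor Ii1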
HEK cytotox: cytotoxicity in HEK cells, cytotoxicity control for IDE inhibitor project, cell-based, luminescence. shares compounds with IDE inh. HEK293 cytotoxicity, ATP luminescence. inhibition, % at 5.59 µM. 1,200 tested, 28% active. AID 449730, 2010; in the data active = inhibition above about 22%;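 also: 0% = vehicle wells and 100% = reference cytotoxic drug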
* hit, by the source's call; u = inconclusive; x = no result given.

SMILES	IDE act	Bcl-xL primary	GLD-1 RNA inh	IDE inh	MEX-5 binding	MCL1-BIM inh	IDE inh confirm	HEK cytotox
COc1cccc(C2=CC(c3ccc(N(C)C)cc3)n3nnnc3N2)c1 (stereo not given)	-27	-4	-5	44*	1	-19	37*	39*
COc1cc(OC)c(OC)cc1/C=C1\Oc2cc(OS(C)(=O)=O)ccc2C1=O	-20	-36	-41	20*	u	-73	18*	6
O=C(CNC(=O)OCc1ccccc1)Oc1ccc2ccc(=O)oc2c1	3	5	7	-3	0	5	x	x
COc1cc(/C=C2/CCC/C(=C\c3cc(O)c(OC)c(Cl)c3)C2=O)cc(Cl)c1O	-20	5	-25	23*	2	2	24*	87*
O=C(Nc1ccccc1)Nc1ccccc1	2	x	x	x	x	x	x	x
C/C(=N\Nc1ccc([N+](=O)[O-])cc1)c1cc2ccccc2o1	-20	-39	-40	18*	2	-71	8	10
CCCCCN(C(=O)CCC(=O)OCC(=O)c1ccc(CCC)cc1)c1c(N)n(CCCC)c(=O)[nH]c1=O	-19	-2	3	24*	0	1	21*	8
Cc1ccc(C)c(N(CC(=O)NC2CCCCC2)C(=O)CNC(=O)c2ccco2)c1	2	1	5	0	1	8	x	x
Cc1cccc(NC(=O)CCN2CCOCC2)c1	6	0	6	1	1	-3	x	x
Cc1cccc(NC(=O)c2sc3nc(-c4ccccc4)cn3c2C)n1	-11	-1	-37	17*	u	-6	11	29*
COc1cc(/C=C2/SC(=S)N(C)C2=O)ccc1OC(=O)c1ccco1	-26	3	-6	24*	2	11	63*	9
Cc1ccc(/C=C2\SC(=S)N(C3CCS(=O)(=O)C3)C2=O)o1 (stereo not given)	3	5	1	5	-1	14	x	x
CC(C)CNc1ncnc2c1cnn2Cc1ccccc1Cl	-11	3	-1	17*	-1	-2	9	12
[O-][n+]1nc2ccccc2c2ccccc21	-3	x	x	x	x	x	x	x
CN1CCc2c(sc3nc(SCC(=O)N4CCOCC4)n(-c4ccc(Cl)cc4)c(=O)c23)C1	3	12	-8	0	3	6	x	x
CN1CCN(Cc2oc(CO)cc(=O)c2O)CC1	5	7	2	-5	-1	11	x	x
O=C(NN1C(=O)/C(=C/C=C/c2ccccc2)SC1=S)c1ccncc1	-5	-50	-47	25*	6	-79	2	14
COc1ccc(-c2c(-c3cc(OC)cc(OC)c3)n(C)c3ccc(Br)cc23)cc1	2	4	11	-4	x	6	x	x
Cc1nc2ccccc2c(=O)n1-c1ccc(NS(=O)(=O)c2ccc(F)cc2)cc1	-9	2	2	22*	0	0	6	10
COc1cc(OC)cc(-c2c(-c3ccsc3)c3cc(Br)ccc3n2C)c1	-3	0	-7	-2	x	-1	x	x
c1ccc(-c2cc3ccccc3[nH]2)cc1	-16	3	4	1	-4	-13	x	x
O=C1Nc2ccccc2C1(O)c1ccccc1O (stereo not given)	-3	4	0	0	0	5	x	x
CC(=O)c1sc(N/N=C\c2ccc(Br)cc2)nc1C	-54	-13	-56	37*	0	-40	76*	9
CC(OC(=O)CCOc1ccccc1)C(=O)Nc1ccc(Cl)cn1 (stereo not given)	3	2	1	-4	-1	-1	x	x
O=C(N/N=C/c1c(O)n(-c2ccc(Cl)cn2)c(=O)c2ccccc12)c1ccncc1	-27	-47	-44	22*	0	-74	38*	3
SMILES	IDE act	Bcl-xL primary	GLD-1 RNA inh	IDE inh	MEX-5 binding	MCL1-BIM inh	IDE inh confirm	HEK cytotox
COc1ccc(OCCSc2nnc(Cc3cccc4ccccc34)n2N)cc1	-5	-1	5	-1	3	-1	x	x
Cc1cccc(C)c1NC(=O)CCCCCC1NC(=O)NC1C (stereo not given)	-42	1	-13	22*	-1	-1	1	7
CCN(CC)c1ccc(/C=C(/C#N)C(=O)NC(C)C)o1	-32	-156	-240	27*	u	-285	30*	13
N#CC1=C(N)C(C#N)(C#N)C2(CCC3(CC2)OCCO3)C2CC3(CC=C12)OCCO3 (stereo not given)	3	12	10	5	-1	9	x	x
CC1=CC(C)(C)Nc2ccc(OC(=O)CN3C(=O)CCC3=O)cc21	-14	25	2	26*	2	14	32*	92*
Cc1ccc(S(=O)(=O)N2CCN(C(=O)CCC(=O)NCc3cccc(C(F)(F)F)c3)CC2)cc1	2	1	4	2	1	7	x	x
COc1cc(/C=C(/C#N)c2nc3ccccc3[nH]2)ccc1OC(=O)c1ccco1	-93	6	-3	67*	5	8	142*	7
CCOC(=O)/C(=C/C=C1\Sc2cc(OCC)c(OCC)cc2N1CC)C(C)=O	-128	-125	-248	163*	17	-204	92*	25*
Cc1ccc(C(=O)N/N=C/c2c(O)ccc3ccccc23)cn1	-68	-6	-70	64*	3	10	105*	96*
COc1ccc(OC)c(C(=O)COC(=O)COc2ccccc2)c1	3	x	-3	6	x	x	x	x
NC1=NC[C@@H](Cc2ccc(O)cc2)N1CCc1cc(C(F)(F)F)cc(C(F)(F)F)c1	6	1	0	0	-2	8	x	x
CCOC(=O)C1CCN(C(=O)Cn2c(=O)c3cccn3c3cccnc32)CC1	2	2	5	-5	3	5	x	x
Cn1c(CN2CCOCC2)nnc1SCC(=O)NCCc1ccccc1	-21	2	1	21*	-1	3	12	6
CC(=O)Nc1cccc(NC=C(C#N)C#N)c1	-4	2	-8	-1	0	1	x	x
COc1ccccc1NC(=O)c1ccc(NC(=O)COC(=O)C2CCCO2)cc1 (stereo not given)	2	x	x	x	x	x	x	x

Source: PubChem
